This is part of a sample that, as a whole, favours compounds with a hit. Of some 83,000 tested, about 20% had one in any assay.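 Single-dose data. Exposure time 48 hours. Values below 10 considered active.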 Values without a mark were called inactive. Activity calls are given as the source filed them.
Legend:
Assay in all cases: NCI-60 one-dose screen, 48 h (100 = growth as untreated, 0 = no growth, -100 = all killed)
Settings in all cases: 10 µM unless noted
HCT-15 colon = tested on: HCT-15 colon
HT29 colon = tested on: HT29 colon
SNB-75 CNS = tested on: SNB-75 CNS
SNB-19 CNS = tested on: SNB-19 CNS
U251 CNS = tested on: U251 CNS
PC-3 prostate = tested on: PC-3 prostate
SK-MEL-5 melanoma = tested on: SK-MEL-5 melanoma
UACC-62 melanoma = tested on: UACC-62 melanoma
LOX IMVI melanoma = tested on: LOX IMVI melanoma
SK-MEL-28 melanoma = tested on: SK-MEL-28 melanoma
EKVX NSCLC = tested on: EKVX NSCLC
SN12C renal = tested on: SN12C renal
UO-31 renal = tested on: UO-31 renal
TK-10 renal = tested on: TK-10 renal
ACHN renal = tested on: ACHN renal
CAKI-1 renal = tested on: CAKI-1 renal
A498 renal = tested on: A498 renal
CCRF-CEM leukemia = tested on: CCRF-CEM leukemia
MOLT-4 leukemia = tested on: MOLT-4 leukemia
SK-MEL-2 melanoma = tested on: SK-MEL-2 melanoma

| SMILES | growth (HCT-15 colon) | growth (HT29 colon) | growth (SNB-75 CNS) | growth (SNB-19 CNS) | growth (U251 CNS) | growth (PC-3 prostate) | growth (SK-MEL-5 melanoma) | growth (UACC-62 melanoma) | growth (LOX IMVI melanoma) | growth (SK-MEL-28 melanoma) | growth (EKVX NSCLC) | growth (SN12C renal) | growth (UO-31 renal) | growth (TK-10 renal) | growth (ACHN renal) | growth (CAKI-1 renal) | growth (A498 renal) | growth (CCRF-CEM leukemia) | growth (MOLT-4 leukemia) | growth (SK-MEL-2 melanoma) |
| --- | --- | --- | --- | --- | --- | --- | --- | --- | --- | --- | --- | --- | --- | --- | --- | --- | --- | --- | --- | --- |
| COC(=O)c1c(C)nc(C)c2c1C(=O)C(Br)=C(NCCN1CCOCC1)C2=O | 87.9% | 68.2% | 119% | 101% | 101% | 86.3% | 70.8% | 55.6% | 82.8% | 113% | 100% | 89.5% | 86.5% | 108% | 97.9% | 91.4% | 92.4% | 97.3% | 99.3% |  |
| O=S(=O)(c1ccc(NCSc2nc3ccccc3s2)cc1)c1ccc(NCSc2nc3ccccc3s2)cc1 | 106% | 87.8% | 81.6% | 95.9% | 90.6% | 64.9% | 97% | 83.5% | 91.1% | 110% | 101% | 95.5% | 60.2% | 92.6% | 102% | 95.4% | 112% | 71.8% | 76.9% |  |
| C=C(CNCCO)[C@@H]1CC[C@]2(CO)CC[C@]3(C)[C@H](CC[C@@H]4[C@@]5(C)CCC(NCCO)C(C)(C)[C@@H]5CC[C@]43C)[C@@H]12 (stereo partly specified) | 71.6% | 12.7% | 66.8% | 83.6% | 31.4% | 75.2% | 65.2% | 94.6% | 33.3% | 80.7% | 82.4% | 89.1% | 65.2% | 92.7% | 95.9% | 72.2% | 75.3% | 39.2% | 39.9% |  |
| N=C(N)c1ccc(-c2ccc(-c3ccccc3)s2)nc1 | 44.9% | 26.7% | 88.4% | 87.5% | 41.1% | 80.5% | 87.5% | 91.6% | 51.3% | 109% | 88.8% | 82.4% | 79.9% | 106% | 91.5% | 73.6% | 88.3% | 68.9% | 57.3% |  |
| CN(C)c1ccc(Cc2cc(-c3ccccc3)nn(C/C(=N/O)c3ccccc3)c2=O)cc1 | 50.1% | 32.9% | 72.9% | 64.4% | 44.3% | 30.9% | 55.8% | 39.3% | 53% | 72% | 49.5% |  |  | 84.5% | 52.8% | 53.6% | -3.2% (active) | 46.6% | 35.1% | 67.9% |
| O=C1C=CC2(O)OC(c3ccccc3)CC(=O)C2=C1O (stereo unspecified) | 64.9% | 108% | 92% | 87.8% | 74.9% | 79.7% | 89.8% | 80.7% | 77% | 95.7% | 89.1% |  |  | 126% | 97.8% | 86.5% | 96% | 46.1% |  | 102% |
| C=C(CNCCc1ccc(O)cc1)[C@@H]1CC[C@]2(CO)CC[C@]3(C)[C@H](CC[C@@H]4[C@@]5(C)CCC(N)C(C)(C)[C@@H]5CC[C@]43C)[C@@H]12 (stereo partly specified) | -79.3% (active) | -49.9% (active) | -97.8% (active) | -86.1% (active) | -84.4% (active) | -75.3% (active) | -95.2% (active) | -86.7% (active) | -86.7% (active) | -90.5% (active) | -62.8% (active) | -81.7% (active) | -98.9% (active) | -84.5% (active) | -71.9% (active) | -81.8% (active) | 64.5% | -26.8% (active) | -32.4% (active) |  |
| COC(=O)c1c(C)nc(C)c2c1C(=O)C(Br)=C(NCCCCO)C2=O | 49.8% | 19.5% | 97.7% | 75.3% | 72.1% | 62.5% | -53.4% (active) | 44.2% | 50.2% | 102% | 62.2% | 61.7% | 79.7% | 119% | 84.7% | 70.5% | 115% | 71.8% | 79.5% |  |
| Cc1c(N2CCCCC2)[nH]c2ccccc12 | 131% | 104% | 117% | 116% | 101% | 70.5% | 107% | 110% | 95.3% | 133% | 117% | 98.4% | 125% | 121% | 115% | 101% | 123% | 55.1% | 110% |  |
| COc1cccc(/C=C2\CCc3ccccc3C2=O)c1 | 87.2% | 77.1% | 97.4% | 75.7% | 83.2% | 83.4% | 76.8% | 80.1% | 80.2% | 118% | 87.9% |  |  | 94.4% | 95.7% | 77.3% | 95.2% | 37.7% | 71.6% | 82.9% |
| CN(C)C(=O)OCc1ccc2c(Cl)cc(Cl)c(O)c2n1 | 22.8% | 94% | 48% | 29.7% | 18.5% | 46.4% | 27.4% | -4.4% (active) | 15.9% | 42.2% | 30.5% | 36.6% | 27.2% | 64.2% | 27.2% | 18.6% | 68% | 23% | 22.1% |  |
| O=C(Nc1ncc(Cc2ccccc2)s1)c1ccc2c(c1)OCCO2 | 7.07% (active) | 4.31% (active) | 9.1% (active) | 35.4% | 14.2% | 27.1% | -29.7% (active) | 33.6% | 10.6% | 66.3% | 32.6% | 34.5% | 46.6% | 38.8% | 27.3% | 17.2% | 2.75% (active) | 13.8% | 6.38% (active) |  |
| COC(=O)c1nc(-c2ccccc2)oc1S(=O)(=O)N1CCN(c2ccc(OC)cc2)CC1 | 42.8% | 43.8% | 101% | 97.8% | 90.8% | 63.9% | 90.8% | 86.8% | 62.9% | 88.3% | 88.2% |  | 66.1% | 68.1% | 66.4% | 79.3% | 121% | -11.9% (active) | 25.1% | 106% |
| COc1ccc(Cn2cc(C(=O)N=Nc3c(O)[nH]c4ccc(Br)cc34)nn2)cc1 | 105% | 88.5% |  | 97.3% | 105% | 99.8% | 98.3% | 97.2% | 107% | 115% | 106% | 102% | 91.5% | 97.6% | 110% | 97.7% | 97.1% | 92.5% | 80.6% | 98.1% |
| CNC(=O)c1cc(Oc2ccc3nc(NC(=O)NC(C)C)sc3c2)ccn1 | 55.9% | 33.3% |  | 82.3% | 51.6% | 70.1% | 65.3% | 68.6% | 68.8% | 85.8% | 93.7% | 86.3% | 79.2% | 88.6% | 94% | 91.9% | 51.4% | 64.4% | 40.7% | 89.9% |
